We go through 34 compounds from PubChem BioAssay (Tox21).

Assay [1] is described as follows: qHTS assay to test for compound auto fluorescence at 535 nm (green) in HEK293 cells (AID 720680). A general note: In qHTS, concentration-response curves come from the screen itself.
Assay [2] in a line: qHTS assay to test for compound auto fluorescence at 460 nm (blue) in HEK293 cell free culture (AID 720681). The gist of the method: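 Blue fluorescence (Ex 405/Em 460 nm, triamterene-equivalent) was read immediately after pin transfer of compound or DMSO into medium (DMEM, 10% FBS) without cells.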
A short description of assay [3]: qHTS assay to test for compound auto fluorescence at 535 nm (green) in HEK293 cell free culture (AID 720682). In a few lines: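 DMEM + 10% FBS, cell-free; cpd or DMSO pinned in; Ex485/Em535 read; output as fluorescein-equivalent signal.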
Assay [4] can be described thus: qHTS assay to test for compound auto fluorescence at 590 nm (red) in HEK293 cell free culture (AID 720683). In a few lines: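 Red-channel autofluorescence of compounds in culture medium (DMEM, 10% FBS), no cells, measured at 540/590 nm. Rose Bengal sodium is the reference fluorophore for equivalence.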
Assay [5] can be described thus: qHTS assay to test for compound auto fluorescence at 535 nm (green) in HepG2 cell free culture (AID 720686).
A short description of assay [6]: qHTS assay to test for compound auto fluorescence at 460 nm (blue) in HepG2 cells (AID 720687). The gist of the method: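 Blue-channel autofluorescence (Ex/Em 405/460 nm, triamterene-equivalent) was measured after 1 hr compound exposure at 37 C, 5% CO2. Cells were HepG2, plated overnight at 37 C in MEM plus 10% FBS.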
Assay [7] can be described thus: qHTS assay to test for compound auto fluorescence at 460 nm (blue) in HepG2 cell free culture (AID 720685). In a few lines: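 Cell-free plates of MEM plus 10% FBS received 23 nL compound or DMSO vehicle; blue-channel (405/460 nm) intensity scored against triamterene as reference fluorophore.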
Assay [8] addresses Glucocorticoid receptor (Homo sapiens) (UniProt P04150). As to the kind of experiment: qHTS assay to identify small molecule agonists of the glucocorticoid receptor (GR) signaling pathway (AID 720691; active means well fitted activation curve with a large enough effect in the signal ratio in the repeat runs, not every such curve was filed as active; the % refers to the signal ratio; further: potency means the concentration at half of the fitted maximal effect). The settings on record: GR-bla HeLa, beta-lactamase reporter ratio, 18 h; activation: at 62.4 µM (top of the series) unless noted. The gist of the method: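 HeLa GR-bla reporter line; cells pre-incubated 4 h, compound in DMSO 18 h at 37 C; LiveBLAzer B/G FRET substrate 2 h RT; fluorescence intensity read-out.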

Assay [9] has the same target. The assay is described as follows: qHTS assay to identify small molecule antagonists of the glucocorticoid receptor (GR) signaling pathway (AID 720692; active means well fitted inhibition curve with a large enough effect in the signal ratio in the repeat runs, not every such curve was filed as active; the % refers to the signal ratio). The gist of the method:
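Read-out: beta-lactamase FRET substrate fluorescence, 2 h at room temperature, in HeLa cells stably carrying a GRE-driven bla reporter. Compounds were co-incubated with 5 nM dexamethasone agonist (final) for 18 h at 37 C.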

The nature of assay [10]: qHTS assay to test for compound auto fluorescence at 590 nm (red) in HepG2 cell free culture (AID 720684). In a few lines:
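Cell-free; medium MEM + 10% FBS; compound or DMSO added by pintool; read Ex 540/Em 590 nm; Rose Bengal sodium as red reference fluorophore.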

Unmarked numbers belong to inactive results. Inconclusive results are not listed. Activity calls are given as the source filed them. Unless noted, the call rests on the fitted dose curve; in most records, active means well fitted curve in the direction sought with a large enough effect in the repeat runs; inconclusive means weak or mixed curves; inactive means flat fitted curve, though single readings scatter.
On the % scale 0 is the no-effect control and ±100 the full control effect.

Sequence of Glucocorticoid receptor (Homo sapiens) (P04150 whole entry, looked up): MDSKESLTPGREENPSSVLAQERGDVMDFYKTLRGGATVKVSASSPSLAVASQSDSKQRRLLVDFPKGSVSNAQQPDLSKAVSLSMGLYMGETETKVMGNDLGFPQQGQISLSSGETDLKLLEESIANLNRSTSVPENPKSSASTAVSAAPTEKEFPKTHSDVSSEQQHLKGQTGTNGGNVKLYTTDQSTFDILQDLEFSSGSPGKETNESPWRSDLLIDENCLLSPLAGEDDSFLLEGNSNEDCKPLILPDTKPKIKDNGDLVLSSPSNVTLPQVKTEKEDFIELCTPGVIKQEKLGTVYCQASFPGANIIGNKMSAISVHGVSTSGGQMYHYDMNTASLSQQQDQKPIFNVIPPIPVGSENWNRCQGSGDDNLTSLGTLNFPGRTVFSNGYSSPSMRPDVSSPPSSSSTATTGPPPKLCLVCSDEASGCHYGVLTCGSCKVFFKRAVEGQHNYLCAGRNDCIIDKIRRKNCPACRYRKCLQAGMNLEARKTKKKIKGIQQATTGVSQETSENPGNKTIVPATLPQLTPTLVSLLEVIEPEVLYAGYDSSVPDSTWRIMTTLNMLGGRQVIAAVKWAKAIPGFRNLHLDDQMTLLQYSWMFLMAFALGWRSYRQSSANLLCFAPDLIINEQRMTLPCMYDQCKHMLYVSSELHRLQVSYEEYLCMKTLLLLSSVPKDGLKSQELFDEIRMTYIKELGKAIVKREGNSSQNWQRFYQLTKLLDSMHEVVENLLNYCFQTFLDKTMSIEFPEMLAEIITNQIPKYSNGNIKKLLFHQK

As for `O=P(O)(OCc1ccccc1)OCc1ccccc1`, the outcome in assay [1], in [2], in [3] and in [6] was inactive. Also, the Potency entry in assay [4] and in assay [5] was “inactive” in each case.
Regarding `CCC(=O)O[C@]1(C(=O)CCl)[C@@H](C)C[C@H]2[C@@H]3CCC4=CC(=O)C=C[C@]4(C)[C@@]3(F)[C@@H](O)C[C@@]21C`, the call in [1], in [2], in [3] and in assay [7] was inactive. Moreover, the Potency result in assay [4] and in assay [5] was “inactive” throughout. Further, the Potency in assay [8] is 0.6 nM (active).
Regarding `COc1cccc(N(C)C(=S)Oc2ccc3c(c2)CCCC3)n1`, the compound was called inactive in [1], in assay [2], in [3] and in assay [7]. Also, the Potency entry in [4] and in assay [5] was “inactive” throughout.
`CCOC(=O)Cc1cccc2ccccc12`: the compound was classed as inactive in assay [1], in [2], in assay [3], in [7] and in assay [6]. The Potency entry in assay [4], in assay [5], in assay [8] and in [9] was “inactive” throughout.
Consider `O=C(O)c1ccc(-n2nc(-c3ccccc3O)nc2-c2ccccc2O)cc1`, for which the compound was called inactive in assay [1], in assay [2], in assay [3], in assay [7] and in assay [6]. The Potency entry in assay [4] is “inactive”.
Take `Brc1c2ccccc2c(Br)c2ccccc12`: in [1], the fluorescence, % of fluorescein is 0.0022% [at 3.72 µM]. The fluorescence, % of fluorescent control in [2] is 0.357% [at 3.72 µM]; in assay [4] it was 0.0422% [at 3.72 µM]; in [7] it was 0.581% [at 3.72 µM]; in [6] it was 1.18% [at 3.72 µM]. Also, the activity change in assay [3] was -0.0415% [at 3.72 µM]. The fluorescence, % of fluorescein control in assay [5] was 0.0474% [at 3.72 µM]. The Potency in [8] is 882 nM (active).
For `CN1CCC(=C2c3ccccc3Sc3ccccc32)CC1`, the compound was called inactive in assay [1], in [2], in assay [3] and in assay [6]. In addition, the Potency result in assay [4] and in [5] was “inactive” each time.
With `CCN(CC)CCOC(=O)C(c1ccccc1)C1CCCCC1` (centres undefined), the compound was classed as inactive in [1], in assay [2], in assay [3] and in assay [6]. Further, the Potency entry in [4], in assay [5], in assay [8] and in assay [9] was “inactive” throughout.
As for `CCCCCCc1ccc(-c2ccc(C#N)cc2)cc1`, the call in assay [1], in [2], in [3], in assay [7] and in [6] was inactive. In addition, the Potency result in assay [4], in assay [5] and in assay [8] was “inactive” throughout.
Consider `c1ccc(C(O[C@H]2CCCN(CCc3ccc4c(c3)OCO4)C2)c2ccccc2)cc1`, for which the call in assay [1], in [2], in assay [3], in assay [7] and in assay [6] was inactive. Besides, the Potency entry in assay [4], in assay [5] and in [8] was “inactive” in each case.
As to `O=CC1CC=CCC1` (centres undefined), the result in [1], in assay [2] and in assay [7] was inactive. Besides, the Potency result in [4], in assay [10] and in assay [5] was “inactive” each time.
For the compound `CC(C)(C)Cl`, the result in assay [1], in assay [2] and in assay [7] was inactive. In addition, the Potency result in assay [4], in assay [10] and in assay [5] was “inactive” throughout.
`O=C(O)c1nc(Cl)c(Cl)c(Cl)c1Cl`: the compound was called inactive in assay [1], in assay [2], in [3], in [7] and in [6]. Also, the Potency entry in assay [4], in assay [5] and in assay [8] was “inactive” each time.
As for `CCCCCCCCCCCCCCCCOS(=O)(=O)O`, the outcome in [1], in assay [2], in assay [3], in assay [7] and in assay [6] was inactive. Besides, the Potency result in [4] and in assay [5] was “inactive” each time.
`C[N+]1(CC2COC(c3ccccc3)(C3CCCCC3)O2)CCCCC1` (centres undefined): the compound was classed as inactive in [1], in [2], in [3], in [7] and in assay [6]. Moreover, the Potency result in assay [4], in assay [5] and in [8] was “inactive” each time.
On to `CCCCCCCCCCO[C@@H]1O[C@H](CO)[C@@H](O)[C@H](O)[C@H]1O`, for which the result in assay [1], in assay [2], in assay [3] and in assay [7] was inactive. The Potency entry in assay [4] and in assay [5] was “inactive” each time.
As for `CN(C)c1ccc(CCO)cc1`, the result in assay [1], in [2] and in [7] was inactive. The Potency entry in assay [4], in assay [10] and in assay [5] was “inactive” throughout.
On to `CC(=O)NO`, for which the compound was called inactive in assay [1], in assay [2] and in assay [3]. Besides, the Potency result in [4], in assay [5], in [8] and in assay [9] was “inactive” in each case.
With `CCc1c(C(=O)NN2CCCCC2)nn(-c2ccc(Cl)cc2Cl)c1-c1ccc(Br)cc1`, the compound was classed as inactive in assay [1], in assay [2], in assay [3] and in [6]. Besides, the Potency result in assay [4] and in [5] was “inactive” throughout.
As for `O=C1CCCCCCCCCCCC(=O)OCCO1`, the call in assay [1], in assay [2], in assay [3], in [7] and in assay [6] was inactive. Moreover, the Potency result in assay [4], in [5] and in assay [9] was “inactive” throughout.
In the case of `Cc1oc(-c2ccccc2)nc1CCOc1cccc2c1ccn2CCC(=O)O`, the compound was classed as inactive in assay [1], in assay [2], in [3], in assay [7] and in [6]. For the same compound, the Potency entry in assay [4], in assay [5], in [8] and in [9] was “inactive” throughout.
For `CCN(CC)CCNC(=O)c1cc(Br)c(N)cc1OC`, the compound was classed as inactive in [1], in [2], in [3], in assay [7] and in assay [6]. The Potency entry in [4] and in [5] was “inactive” each time.
For `C[N+](C)(C)CCOC(=O)CCC(=O)OCC[N+](C)(C)C`, the compound was classed as inactive in [1], in assay [2], in [3], in assay [7] and in assay [6]. Moreover, the Potency entry in assay [4], in assay [5] and in assay [8] was “inactive” each time.
For `Nc1cccc([N+](=O)[O-])c1`, the outcome in assay [1], in assay [2], in assay [3] and in assay [6] was inactive. The Potency result in [4], in assay [5] and in assay [8] was “inactive” in each case.
As to `c1cc(CCCc2ccncc2)ccn1`, the call in assay [1], in [2], in assay [3], in assay [7] and in [6] was inactive. Besides, the Potency result in assay [4], in assay [5], in [8] and in [9] was “inactive” throughout.
On to `C[C@H]1C[C@H]2[C@@H]3CCC4=CC(=O)C=C[C@]4(C)[C@@]3(Cl)[C@@H](O)C[C@]2(C)[C@@]1(O)C(=O)CO`, for which the compound was classed as inactive in assay [1], in [2], in assay [3] and in assay [6]. For the same compound, the Potency entry in assay [4] and in assay [5] was “inactive” throughout.
As to `CCCn1cnc2c1c(=O)n(CCCCC(C)=O)c(=O)n2C`, the compound was called inactive in [1], in assay [2], in assay [3], in assay [7] and in assay [6]. The Potency entry in assay [4] and in [9] was “inactive” each time.
On to `CNCCCCOc1ccccc1Cc1ccccc1`, for which the call in assay [1], in assay [2], in [3], in [7] and in assay [6] was inactive. For the same compound, the Potency result in assay [4], in assay [5] and in assay [8] was “inactive” throughout.
In the case of `COC(C)(C)CCO`, the outcome in assay [1], in assay [2], in assay [3], in assay [7] and in [6] was inactive. In addition, the Potency result in assay [4], in assay [5], in assay [8] and in assay [9] was “inactive” throughout.
For `CCO[Si](CCCCl)(OCC)OCC`, the result in assay [1], in assay [2], in assay [7] and in assay [6] was inactive. In addition, the Potency entry in [4], in [10], in assay [8] and in assay [9] was “inactive” in each case.
Turning to `CCCCCC[C@@H](O)C/C=C\CCCCCCCC(=O)OC`, the compound was called inactive in assay [1], in [2], in assay [7] and in assay [6]. Moreover, the Potency result in assay [4], in assay [10] and in assay [5] was “inactive” each time.
Consider `CCC(C)O` (centres undefined), for which the result in [1], in [2], in assay [7] and in assay [6] was inactive. Besides, the Potency entry in assay [4], in assay [5], in assay [8] and in assay [9] was “inactive” throughout.
Regarding `CCCNCC(O)COc1ccccc1C(=O)CCc1ccccc1` (centres undefined), the outcome in assay [1], in assay [2] and in assay [6] was inactive. In addition, the Potency entry in assay [4] and in [5] was “inactive” in each case.
On to `CCCCCCCCCCCc1ccccc1`, for which the result in [1], in assay [2] and in assay [7] was inactive. The Potency result in assay [4], in assay [10] and in assay [8] was “inactive” in each case.
